# In PubChem BioAssay (NCATS):
# Inconclusive results are not listed. Where a call stands in place of a potency, no number is given. Active and inactive are the calls of the source. Calls follow the shape of the dose curve; as a rule, active = well fitted cell-killing curve with a large enough effect; inconclusive = small, poorly fitted or top-dose-only effect, or effect the other way; inactive = flat fitted curve, though single readings scatter.
# Test system: Tov-21-G
# Test: Primary qHTS to identify gynecologic anti-cancer compounds using libraries of approved drugs and bioactive compounds (AID 1345084); also: nearly all actives have a fitted effect of over 55% in size
# Settings: Gynecologic cancer cell panel viability, ATPlite luminescence, 48 h; series mostly up to 57.5 µM
# In short: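 48 h compound exposure at 37 C, 5% CO2; five-point qHTS. ATPlite luminescence readout of cell ATP.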
# Potency is read from the fitted curve at half-maximal effect.
Compound,Potency,"activity change, negative = cytotoxicity"
CCC(C)n1cc(C)c2c(C(=O)NCc3c(C)cc(C)[nH]c3=O)cc(-c3ccc(N4CCNCC4)nc3)cc21 (centres undefined),inactive,–
CC(C)[C@@H](C)/C=C/[C@@H](C)[C@H]1CC[C@H]2C3=CC=C4C[C@@H](O)CC[C@]4(C)C3=CC[C@]12C,inactive,–
Cn1c(NC[C@@H](N)Cc2ccccc2)nc(-c2ccncc2)c(-c2ccc3ccccc3c2)c1=O,inactive,–
CC1(C)CC[C@]2(C(=O)OC3OC(CO)C(O)C(O)C3O)CC[C@]3(C)C(=CCC4[C@@]5(C)CC[C@H](OC6OC(C(=O)O)C(O)C(O)C6O)C(CO)(CO)C5CC[C@]43C)[C@@H]2C1 (some centres undefined),–,-29.8% [at 11.6 µM] (inactive)
CC(=O)N1c2ccc(-c3ccc(C(=O)O)cc3)cc2C(Nc2ccc(Cl)cc2)CC1C (centres undefined),2.24 µM (active),–
COc1ccc(C(=O)N(CCC(C)C)Cc2nc(C)c(C)n2Cc2ccccc2C)c(OC)c1,inactive,–
O=C(Nc1ccc(F)cc1)N1CCc2ccccc2C1c1ccc(C(F)(F)F)cc1 (centres undefined),inactive,–
Cc1ccc(C(=O)N2CCN(c3ccc([N+](=O)[O-])cc3)CC2)cc1Cl,inactive,–
CN(C)C(=O)c1cc2cnc(Nc3ccc(N4CCNCC4)cn3)nc2n1C1CCCC1,inactive,–
C=C1/C(=C/C=C2\CCC[C@]3(C)[C@@H]([C@H](C)/C=C/C(=O)C4CC4)CC[C@@H]23)C[C@@H](O)C[C@@H]1O,inactive,–
CC(C)(C)c1ccc(-c2nc3ccccc3[nH]2)cc1,1.41 µM (active),–
COc1cc(O)c(C(=O)CCc2ccc(O)cc2)c(O[C@@H]2O[C@H](CO)[C@@H](O)[C@H](O)[C@H]2O)c1,inactive,–
CCN1CCN(Cc2ccc(-c3cc4c(NC(C)c5ccccc5)ncnc4[nH]3)cc2)CC1 (centres undefined),4.47 µM (active),–
Cc1ccc(C2(COC(=O)C(C)C)CO2)c(OC(=O)C(C)C)c1 (centres undefined),inactive,–
COc1cc2ncnc(Oc3cccc(NC(=O)Nc4cc(C(C)(C)C(F)(F)F)on4)c3)c2cc1OC,inactive,–
O=C(NNc1ccccc1)c1ccncc1,inactive,–
CN(CCCNC(=O)c1ccc2nc3c(c(Cl)c2c1)CCCC3)Cc1ccccc1,inactive,–
OCC(Cc1ccccc1)Nc1nc(Oc2ccc3c(c2)CCC3)nc2c1ncn2Cc1ccc(-c2ccccc2)cc1 (centres undefined),inactive,–
CCN(CC)c1ccc(C(=C2C=CC(=[N+](CC)CC)C=C2)c2cc(S(=O)(=O)O)ccc2S(=O)(=O)[O-])cc1,25.1 µM (active),–
O=C(NC(NC(=S)Nc1ccc(F)c([N+](=O)[O-])c1)C(Cl)(Cl)Cl)C(c1ccccc1)c1ccccc1 (centres undefined),inactive,–
CC1CCC2C(=CCC(O)C2(C)C)C1(C)Cc1c(O)cc(CO)c(C=O)c1O (centres undefined),inactive,–
CCCCn1c(-c2ccccc2)nc(-c2ccccc2)c1CN(Cc1ccc2c(c1)OCO2)Cc1ccc2c(c1)OCO2,inactive,–
COc1ccc(CNC(=O)Nc2ncc([N+](=O)[O-])s2)cc1,inactive,–
O=C(NCc1ccc(Oc2ccccc2)cc1)c1nc(-c2cc(Br)c(O)c(Br)c2)no1,inactive,–
